# IEC-6 tox: cytotoxicity in IEC-6 intestinal epithelial cells, primary screen, cytotoxicity control for KLF5 inhibitor project, cell-based, luminescence | inhibition, % at 5 µM | 290,000 compounds, 0.78% hits | IEC-6 cytotoxicity, luminescence viability;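 further: 0% = plate median of test compound wells and 100% = cytotoxic reference compound wells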
# Ba/F3 V617F tox: reduced viability of JAK2V617F-dependent Ba/F3 cells, primary screen, JAK2V617F inhibitor project, cell-based, Ba/F3 EpoR-JAK2V617F, luminescence; ATP luminescence; inhibition, % at 5.6 µM; 220,000 compounds, 1.1% hits;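 active means inhibition above the campaign mean plus 3 SD over all tested compounds, cut at about 24% in these data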;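 further: cytokine-independent growth of Ba/F3 cells driven by EpoR plus mutant JAK2; 0% = DMSO-treated cells and 100% = JAK inhibitor I control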
# APP transl inh: inhibitors of APP translation via 5'UTR reporter, primary screen, APP 5'UTR luciferase, SH-SY5Y cells; SH-SY5Y APP 5'UTR-luciferase reporter, luminescence; inhibition, % at 2 µM; 190,000 compounds, 0.82% hits; AID 1285, 2008;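 active means inhibition above a set limit, derived from the sample mean plus 3 SD, cut at about 45% in these data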
# KLF5 inhibitor: KLF5 expression inhibitors, primary screen, DLD-1 cells, luminescence; DLD-1 KLF5 promoter-luciferase reporter; inhibition, % at 5 µM; 290,000 compounds, 0.23% hits; AID 1700, 2009;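 active means inhibition above a per-plate limit of that plate's mean compound inhibition plus 3 SD, cut at about 60% in these data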;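 further: 0% = DMSO wells and 100% = LY294002 at 200 µM; higher means less KLF5 promoter-driven luciferase light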
# aSyn 5UTR inh: MLPCN primary screen, SNCA 5' untranslated region; AID 1813, 2009; 300,000 compounds, 0.82% hits; alpha-synuclein 5'UTR reporter, inhibitor activity; inhibition, % (tested at 7.5 µM); in the data active means inhibition above about 60%;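 further: H4 neuroglioblastoma cells stably carrying SNCA 5'UTR luciferase fusion; 0% = DMSO wells and 100% = positive control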
# BaF3 parental: parental Ba/F3 cell viability inhibition, counter-screen for JAK2V617F inhibitor project, murine pro-B, CellTiter-Glo luminescence | AID 1486, 2009 | inhibition, % at 5.6 µM | CellTiter-Glo ATP luminescence | 220,000 compounds, 1.1% hits;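 active means inhibition above a per-campaign cutoff, the mean inhibition of all tested compounds plus 3 SD, cut at about 27% in these data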;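 further: 0% = DMSO wells and 100% = JAK Inhibitor I control wells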
# IEC-6 cytotox cf: cytotoxic compounds in IEC-6 epithelial cells, confirmation, cytotoxicity control, cell-based, luminescence | shares compounds with IEC-6 tox | IEC-6 rat intestinal epithelial viability | inhibition, % at 5 µM | 1,900 compounds, 63% hits | AID 1907, 2009;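 further: 0% = vehicle and 100% = reference cytotoxic drug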
# An asterisk follows results filed as active; ? = inconclusive; . = no result given. In the library only some 2.2% were active in any assay of this set; here they are far more common. Unless noted, no stated cut-off is given here; in the data, active means inhibition above about 22%; inactive means the rest.
SMILES,IEC-6 tox,Ba/F3 V617F tox,APP transl inh,KLF5 inhibitor,aSyn 5UTR inh,BaF3 parental,IEC-6 cytotox cf
O=C(NNc1nc(-c2ccccc2)cs1)c1cccs1,-1,-2,.,3,-3,-3,.
CCCCCCCn1c2c(c(=N)c3c1CCC3)CCCC2,38*,100*,22,59,83*,88*,37*
C/C(=N\Nc1ccc(Cl)c(C(=O)O)c1)c1ccccn1,1,-1,.,-189,-1,2,.
CCCN(Cc1cc2cc(OC)ccc2[nH]c1=O)C(=O)c1ccncc1,11,3,4,5,-29,7,.
COc1ccc(C(=O)N/N=C/c2ccccc2OC(=O)c2ccccc2)cc1,94*,.,.,-64,53,.,12
Cc1nc2ccc3nc(NC(=O)C4COc5ccccc5O4)sc3c2s1 (configuration not stated),3,1,10,-1,3,4,.
Cc1cccc(C(=O)N[C@H](C(=O)Nc2nc3ccccc3[nH]2)C(C)C)c1,74*,77*,62*,17,96*,27*,56*
Cc1ccc(NC(=O)CSc2nc3c(c(=O)[nH]2)CCC3)c(C)c1,10,.,.,-4,0,.,.
CCc1cccc(CC)c1-n1c(-c2cccnc2)n[nH]c1=S,-3,1,-12,-34,4,4,.
CN1CCN(c2ccc(NC(=O)c3ccc([N+](=O)[O-])o3)cc2Cl)CC1,90*,.,.,-14,?,.,29*
CC(=O)Nc1ccc(NC(=O)c2nc(S(=O)(=O)Cc3cccc(C)c3)ncc2Cl)cc1,36*,.,.,34,44,.,16
Cc1ccc(CSCC(=O)Nc2cc(S(=O)(=O)N3CCOCC3)ccc2OC(C)C)cc1,.,.,.,.,-5,.,.
c1ccc(CN2CCC(Nc3nc(-c4cccnc4)nc4ccccc34)CC2)cc1,24*,3,5,-31,-83,9,19
Cc1ccc(C(=O)CSC2=C(C#N)C(c3ccco3)C3=C(CCCC3=O)N2)cc1 (configuration not stated),45*,1,46*,4,38,4,52*
O=C1NC(c2ccc(Br)cc2)Nc2ccccc21 (configuration not stated),33*,.,.,5,-38,.,33*
Cc1nnc(N/N=C/c2ccccc2O)n1N,102*,4,14,-4,-42,0,4
CNC(=O)c1cc(C(=O)c2ccc(Cl)cc2)c(Br)[nH]1,3,.,.,-21,-10,.,.
O=C(Cc1cccc2ccccc12)Nc1ccc(Br)cc1C(=O)O,25*,.,.,9,18,.,3
C/C(=N\NC(=O)c1ccc2c(c1)OCCO2)c1ccccc1,31*,0,.,-37,73*,0,9
CC(C)C[C@H](N)c1cn([C@@H](CCCCN)C(=O)N2CCNCC2)nn1,2,-1,-6,-4,3,-1,.
CS(=O)(=O)c1ccc(Cl)c(NC(=O)COC(=O)c2ccc(-n3cnnn3)cc2)c1,.,.,.,.,-18,.,.
COc1ccc(-c2nnn(CC(=O)N(CCCO)C(C(=O)NC3CCCC3)c3ccc(F)cc3)n2)cc1 (configuration not stated),1,0,-30,-15,23,5,.
Oc1ccc(C=Nc2ccc3ncccc3c2)c(O)c1,-1,-1,-54,-8,-12,1,.
Cc1ccc2oc(C(=O)NCc3ccc4c(c3)OCO4)c(C)c2c1,48*,1,-17,-2,32,3,-4
CCOC(=O)c1ccc(NC(=S)N2CCN(C(=O)C3CCCO3)CC2)cc1 (configuration not stated),29*,.,.,-7,-4,.,7
O=c1cc(CSc2ccc(Cl)cc2)nc(-c2ccncc2)[nH]1,-1,-1,-4,7,-22,3,.
CCOc1ccc(N(C)S(=O)(=O)c2ccc(-c3cc(C)no3)s2)cc1,57*,.,.,39,-59,.,38*
O=C(CSc1nc2ccccc2c(=O)n1Cc1ccccc1)Nc1ccc(Br)cc1C(=O)O,34*,.,.,8,7,.,20
